Shown are actives, neighbours in structure and some others; about 1.1% of the full set was active somewhere.
MsrA inhibitor = inhibits bovine methionine sulfoxide reductase A; purified bovine MsrA, absorbance read-out; inhibition, % at 15.5 µM; hit rate 0.75% among 360,000; AID 651718; in the data active = inhibition above about 4.5%;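 also: 0% = vehicle wells with enzyme and 100% = reference inhibitor wells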
PKA-R2B activ = PKA-R2B complex activation; P22694+P31323; PKA-R2B holoenzyme dissociation, Cy5-IP20 fluorescence polarization; R2B truncated from residue 108, S112A mutant; 0% DMSO only, 100% 113 µM cGMP; activation, % at 11.4 µM; hit rate 0.079% among 340,000; AID 504700;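 active = activation above a cutoff set at the mean over all compounds plus 3 SD, cut at about 18% in these data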;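 also: higher means more holoenzyme dissociation and a rise in polarization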
Target sequence (P31323 whole entry, looked up, other chains not shown, the tested form may be a part): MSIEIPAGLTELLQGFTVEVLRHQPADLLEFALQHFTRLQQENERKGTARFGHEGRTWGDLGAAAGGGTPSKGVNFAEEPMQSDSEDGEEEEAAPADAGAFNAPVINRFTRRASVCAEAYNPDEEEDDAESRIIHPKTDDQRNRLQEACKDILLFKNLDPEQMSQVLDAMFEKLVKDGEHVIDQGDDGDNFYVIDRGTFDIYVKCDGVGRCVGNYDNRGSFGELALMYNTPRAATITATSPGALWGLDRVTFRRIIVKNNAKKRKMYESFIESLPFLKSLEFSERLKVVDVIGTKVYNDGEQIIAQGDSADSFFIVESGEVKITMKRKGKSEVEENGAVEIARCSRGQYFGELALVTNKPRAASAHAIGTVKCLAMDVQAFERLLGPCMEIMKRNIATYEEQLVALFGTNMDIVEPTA
bovine MsrA act = bovine methionine sulfoxide reductase A activation. hit rate 0.3% among 360,000. purified bovine MsrA, absorbance read-out. activation, % at 10.6 µM; in the data active = activation above about 7.5%;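 also: 0% = vehicle and 100% = reference activator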
PKA-R1A activ = PKA-R1A complex activation; P00514+P68181; PKA-R1A dissociation, Cy5-IP20 fluorescence polarization; scaled: DMSO 0%, 113 µM cGMP 100%; activation, % at 11.4 µM; hit rate 0.083% among 340,000; AID 504707;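 active = percent activation above the mean of all tested compounds plus 3 SD, cut at about 19% in these data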;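 also: higher means more PKAc released from R1A so a rise in polarization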
MsrA act confirm = confirmation of bovine methionine sulfoxide reductase A activators | shares compounds with bovine MsrA act | purified bovine MsrA, absorbance read-out | activation, % at 10.6 µM | hit rate 12% among 1,000; in the data active = activation above about 4%;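 also: enzyme coupled to thioredoxin and thioredoxin reductase with NADPH; 0% = vehicle wells and 100% = reference activator wells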
* hit, by the source's call; . = no result given.

SMILES | MsrA inhibitor | PKA-R2B activ | bovine MsrA act | PKA-R1A activ | MsrA act confirm
CCCC(=O)NC1=C(Cl)C(=O)c2ccccc2C1=O | 1 | -5 | 9.2* | 5 | 1
COC(=O)c1cc2c(c3c4ccccc4n(S(=O)(=O)c4cccc(C)c4)c13)C(=O)N(C)C2 | 0 | . | . | . | .
CC1CCCC(NC(=O)Nc2cccs2)C1C (stereo unspecified) | 1 | 5 | 8.9* | 1 | -3
CCN(Cc1ccccc1)C(c1ccccn1)c1nnnn1C1CCCCC1 (stereo unspecified) | -1 | -9 | 0 | -8 | .
CN1CCN(S(=O)(=O)c2cccc(C(=O)N(Cc3nnc(-c4ccccc4Cl)o3)C3CC3)c2)CC1 | 0 | 0 | 7.8* | 10 | 0
C1CCc2nc3c(nc2C1)CCCC3 | -1 | -9 | 17* | -2 | -4
CC(C)c1nc(NCC2CCCO2)c(C#N)c2c1COC(C)(C)C2 (stereo unspecified) | 1 | -2 | 10.0* | -2 | 0
O=[N+]([O-])c1cc(Br)c(O)c(C=Nc2ccc(N3CCOCC3)cc2)c1 | 1 | -67 | 10* | -64 | 7.8*
O=S(=O)(Nc1cc(Sc2cccc3cccnc23)c(O)c2ccccc12)c1ccc(F)cc1 | 2 | . | . | . | .
COc1cc(C(C)=O)ccc1OCC(O)CNCC1(N2CCCCC2)CCCCC1 (stereo unspecified) | 1 | 4 | 19* | 3 | 0
Nc1ccc2c(c1)C(=O)C(=O)c1ccccc1-2 | 1 | 11 | 40* | -9 | 29*
O=C(C(=O)N1CCN(C(=O)c2cccs2)CC1)c1cccc(C(F)(F)F)c1 | 0 | . | . | . | .
CC(C)c1ccc(NC(=S)NCc2cccs2)cc1 | 1 | -6 | 8.1* | 6 | -3
CCCCC(=O)NNC(=S)NC(=O)c1cccc([N+](=O)[O-])c1 | 1 | -2 | 11* | -11 | 1
Cc1ccc(/C=N/NC(=O)c2c(C)nc3ccc(Cl)cn23)cc1 | 1 | . | . | . | .
Cc1ccc(CN(C)C[C@H]2OCc3cnnn3CCCC(=O)N([C@H](C)CO)C[C@@H]2C)cc1 | 0 | . | . | . | .
O=C(N/N=C/C(Br)=C\c1ccccc1)c1cccs1 | 2 | . | -3 | . | .
CC(c1nnnn1C1CCCCC1)N(Cc1ccccc1)Cc1cccnc1 (stereo unspecified) | 1 | -8 | 11* | -5 | 1
COc1ccc2ccccc2c1/C=N\NC(=O)c1cccnc1 | 1 | . | -2 | . | .
COC(=O)[C@]12C[C@H](CC(=O)N3CCC(c4ccccc4)CC3)C(=O)N(Cc3ccccc3)C1=C[C@H](C(C)(C)C)O[C@@H]2C | 0 | . | . | . | .
CN(C)CCCNC(=O)c1ccc(-c2nc(-c3ccc(Cl)cc3)cs2)cc1 | 1 | -1 | 8.3* | 0 | -2
COc1cccc(OCC(O)CNC(=O)c2oc3ccc(C)cc3c2C)c1 (stereo unspecified) | 0 | -7 | 9.5* | 1 | -2
CCOC(=O)c1c(C)oc2c1C(=O)c1ccccc1C2=O | 0 | -10 | 3 | -4 | .
CN(C)CCCNC(=O)c1ccccn1 | 1 | 2 | -8 | 4 | .
COC(=O)[C@]12C[C@H](CC(=O)NCCC(C)C)C(=O)N(Cc3ccccc3)C1=C[C@H](C1CCCC1)O[C@@H]2C | 1 | . | . | . | .
SMILES | MsrA inhibitor | PKA-R2B activ | bovine MsrA act | PKA-R1A activ | MsrA act confirm
C[C@@H]1COc2cccc(NCCCN3CCOCC3)c2S(=O)(=O)N1 | 0 | . | . | . | .
COC(=O)C1=C(C)N(Cc2ccccc2C(F)(F)F)C(=NCc2ccc(C(F)(F)F)cc2)NC1c1ccc(Cl)cc1 (stereo unspecified) | 0 | . | . | . | .
CC1CCCC(NC(=O)c2ccncc2)C1C (stereo unspecified) | -2 | -1 | -3 | -9 | .
COc1ccc(-c2cc(-c3ccccc3)nc(N3CCCC3)n2)cc1OC | 0 | -5 | 8.0* | -8 | -1
CN(CC(=O)Nc1cccc(F)c1)C(=O)CCc1nc2sc3c(c2c(=O)[nH]1)CCCC3 | 0 | -16 | 0 | -2 | .
CCOC(=O)C1CCCN(C(=O)CCCn2nnnc2CN2CCOCC2)C1 (stereo unspecified) | 0 | -4 | 15* | 3 | 0
Oc1ccccc1/C=N/n1c(COc2ccccc2)n[nH]c1=S | 0 | -11 | 0 | 0 | .
C#CC(C)(O)C1CC(CC(=O)O)C1(C)C (stereo unspecified) | . | -6 | 10* | 3 | -2
O=C(C(=O)N1CCC(CNS(=O)(=O)c2ccc(C(F)(F)F)cc2)CC1)c1cccs1 | 1 | . | . | . | .
COc1ccccc1COCC(O)CNCC1(N2CCCCC2)CCCCC1 (stereo unspecified) | 0 | 4 | -1 | -1 | .
CC(=O)c1nccs1 | . | -3 | 16* | -5 | -2
COC(=O)N/N=C/c1cn(Cc2ccc(F)cc2)c2ccccc12 | 0 | 4 | -3 | -9 | .
O=C(NNC(=S)NC(=O)c1ccccc1)c1cccc([N+](=O)[O-])c1 | 3 | -10 | 1 | -13 | .
O=[N+]([O-])c1ccc(N/N=C/c2cn(Cc3ccc(F)cc3)c3ccccc23)nc1 | -1 | 0 | 17* | 3 | 0
CCCCC(=O)NNC(=S)NC(=O)c1ccc(C)cc1 | 1 | -2 | 3 | -1 | .
O=C(Nc1ccc2c(c1)OCCO2)Nc1ccc2c(c1)OCO2 | 0 | -4 | -3 | -5 | .
CN1C[C@@H]2[C@@H]3C(=O)N(Cc4ccccc4)C(=O)[C@@H]3[C@](Cc3ccccc3)(C1=O)N2C(=O)c1ccc(C(C)(C)C)cc1 | -1 | -9 | 8.8* | -7 | -1
COc1cc(CCC(C)=O)ccc1OC(=O)c1c(-c2c(F)cccc2Cl)noc1C | 1 | . | . | . | .
CCc1nc(NCC2CCCO2)c(C#N)c2c1COC(C)(C)C2 (stereo unspecified) | 3 | -5 | -3 | -3 | .
NC(=O)c1cc(S(=O)(=O)N2CCCC2)ccc1OCCOc1ccccc1F | -1 | -10 | 11* | -3 | -2
C#CCN(C[C@H]1[C@H](OC(=O)NCCCCCC)[C@H](OC(=O)NCCCCCC)CN(C(=O)OC(C)C)N1C(=O)OC(C)C)S(=O)(=O)c1ccc(C)cc1 | 1 | . | . | . | .
CC(=C/c1ccccc1)/C=N/NC(=O)c1cccs1 | 4 | . | 16* | . | 1
CCc1ccc(C2CC(c3ccccc3Cl)Nc3nc(N)nn32)cc1 (stereo unspecified) | 1 | 1 | 9.4* | 0 | -1
CCc1cccc(CC)c1NC(=O)/C(C#N)=C/c1ccccc1C(F)(F)F | 0 | -9 | 11* | -4 | -1
FC(F)(F)c1ccc(Cl)c(CN2CCN(c3ncc(Cc4ccccc4)cn3)CC2)c1 | 1 | . | . | . | .
Cc1cccc(C)c1NC(=O)CN(C)C(=O)CCc1nc2sc3c(c2c(=O)[nH]1)CCCC3 | -1 | 11 | 8.8* | -5 | -2
CCc1nn(C(C)C(=O)Nc2cccc(C)c2C)c(=O)c2cc3occc3n12 (stereo unspecified) | 0 | -6 | 8.4* | -1 | -2
COc1ccc(-c2cc(=O)oc(-c3cccc(C)c3)n2)cc1 | 0 | 3 | 12* | 1 | -3
C/C(=C\C(=O)O)C(=O)Nc1nccs1 | -1 | 7 | -5 | -1 | .

High-throughput results from PubChem.
